Compound activity (PubChem BioAssay)
A selection: hits, their analogues and other compounds. The true share with any hit is near 1.2%.
NFkB transloc inh: blocks IL-1B driven NFkB nuclear translocation in HUVEC cells; HUVEC IL-1B NFkB p65 nuclear translocation imaging; inhibition, % at 2 µM; actives 0.43% (n = 94,000); AID 796;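 active = inhibition above about 30% together with a positive call from visual inspection of the well image, limit read from the data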;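 also: nuclear over cytoplasmic p65 intensity ratio measured by imaging; 0% = IL-1B stimulated DMSO wells and 100% = unstimulated DMSO wells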
VCAM1 TNFa inh: reduces TNF alpha induced VCAM1 expression in HUVEC. actives 0.48% (n = 95,000). inhibition, % at 2 µM. HUVEC TNFa-induced VCAM-1 immunofluorescence, high-content imaging;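 active = inhibition above the batch mean plus 3 SD, with images confirmed as a hit by eye, cut at about 37% in these data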;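 also: 0% = TNF-stimulated DMSO wells and 100% = unstimulated control wells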
Phagocyt inh: inhibitors of macrophage phagocytosis. J774A.1 macrophage IgG-bead phagocytosis, imaging. inhibition, % at 5 µM. actives 0.07% (n = 110,000). AID 1029;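 active = inhibition above the mean of the plate negative controls plus 5 SD, cut at about 13% in these data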;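 also: phagocytic index as fraction of beads internalized from green versus red external bead signal; plate controls were DMSO negative control for no effect and cytochalasin-D positive control for full effect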
HUVEC tox IL1B: HUVEC cytotoxicity counter-screen, IL-1B stimulated; actives 0.41% (n = 94,000); HUVEC cell count loss, Hoechst imaging; cell count reduction, % at 2 µM; AID 845;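 active = cell count reduction more than 3 SD above the screen-wide mean, cut at about 70% in these data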;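 also: normalized per plate to untreated control cells as the no-loss baseline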
IL1B NFkB pot: enhances IL-1B driven NFkB nuclear translocation. HUVEC IL-1B NFkB p65 nuclear translocation imaging. activation, % at 2 µM. actives 0.3% (n = 94,000);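 active = activation above 40%, about the mean plus 3 SD, also judged a hit on visual image review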;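 also: percent activation is computed from the nuclear over cytoplasmic p65 intensity ratio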
TNFa cytotox: toxic to HUVEC cells under TNF alpha stimulation; HUVEC TNFalpha-stimulated, Hoechst cell count, imaging; cell count reduction, % at 2 µM; actives 0.17% (n = 93,000); AID 848;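 active = cell count reduction exceeding the screen mean by over 5 SD, scaled to untreated wells per plate, cut at about 78% in these data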;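 also: cells counted after 24 h of TNF alpha exposure following the 1 h pretreatment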
* marks the source's active call; other numbers are inactive results; ? = inconclusive; . = not tested or not shown; [ ] = dose if it differs, or a comment.

SMILES	NFkB transloc inh	VCAM1 TNFa inh	Phagocyt inh	HUVEC tox IL1B	IL1B NFkB pot	TNFa cytotox
COc1ccc([N+](=O)[O-])cc1COc1ccc2c(-c3ccccc3)cc(=O)oc2c1	-4	0	-1	70*	4	-11
C=CCNC(=O)c1nn2cccnc2c1Cl	-3	?	3	-16	3	92*
CCOC(=O)c1c(NC(=O)C2CCCO2)sc(C(=O)OC(C)(C)C)c1C (stereo not drawn)	99*	13	-2	19	-99	-7
CCOC(=O)c1c(NC(=O)CSc2nnc3c(Cl)cc(Cl)cn23)sc2c1CCC2	.	.	-5	.	.	.
O=C(COc1ccccc1-c1ccccc1)N/N=C/c1cccc2ccccc12	15	69*	.	14	-15	55
Cc1c(Cl)c(-c2n[nH]c(=S)n2-c2ccc(F)cc2)nn1C	36*	7	1	4	-36	-16
COC(=O)c1ccccc1NC1CC(=O)N(c2c(C)cccc2C)C1=O (stereo not drawn)	-2	-10	6	-12	2	-19
CCCCN(CCCC)CC(O)COc1ccccc1Br (stereo not drawn)	.	.	-2	.	.	.
COc1cc(/C=C/C(=O)OCC(=O)N2CCc3ccccc3C2)ccc1O	.	.	66*[artifact]	.	.	.
Cc1ccc(Nc2nc(-c3c(C)nc4ccccn34)cs2)cc1	34*	93*	.	34	-34	75
Cn1c(=O)c2c(nc(NCc3ccc4c(c3)OCO4)n2Cc2ccc(F)cc2)n(C)c1=O	44*	38	1	-29	-44	-3
Cc1ccccc1N1C(=O)N(c2cccc(C(F)(F)F)c2)C2CS(=O)(=O)CC21 (stereo not drawn)	-73	10	0	-9	73*	-19
O=C(Nc1ccc(Cl)cc1C(F)(F)F)c1ccccc1	.	.	0	.	.	.
CCOc1cc(/C=C2/C(=O)N(c3ccccc3)N=C2C)ccc1OC(=O)c1ccco1	-17	44*	.	4	17	13
O=C(Cc1ccc(Br)cc1)Nc1ccccc1Cl	.	.	-1	.	.	.
O=C(NC1CC1)C1CC(=O)N(C2CCCCC2)C1 (stereo not drawn)	-121	7	.	5	121*	-5
Cc1ccc(S(=O)(=O)N2CCOCC2)cc1NC(=O)Cn1ccsc1=N	-40	45	-1	-4	40*	-6
COc1ccc(-n2c(Cc3cccn3C)nnc2SCC(=O)NC2CCCCC2)cc1	.	.	0	.	.	.
CCNS(=O)(=O)c1ccc(OC)c(C)c1	63*	18	1	83*	-63	-33
COc1cccc(NC(=S)N/N=C2/CCCCc3ccccc32)c1	.	.	-1	.	.	.
Cc1c(-n2cc(C(=O)c3cc(Br)ccc3O)cc(C#N)c2=O)c(=O)n(-c2ccccc2)n1C	-2	-16	-2	-16	2	-19
COc1ccc(N2CCN(C(=O)c3csc4ccccc34)CC2)cc1	-1	30	3	-70	1	-17
O=c1c2[nH]c3ccccc3c2ncn1Cc1cccnc1	-50	8	-1	1	50*	-10
COc1ccc(C2=NOC(C(=O)NCCCN3CCOCC3)C2)cc1 (stereo not drawn)	-47	6	1	5	47*	12
Cn1c(SCC(=O)NC2CCCCC2)nnc1-c1cccc(N)c1	-34	54*	.	-19	34	2
SMILES	NFkB transloc inh	VCAM1 TNFa inh	Phagocyt inh	HUVEC tox IL1B	IL1B NFkB pot	TNFa cytotox
COc1ccc(NC(=O)C(CC(C)C)NC(=O)c2ccccc2C)cn1 (stereo not drawn)	-12	9	-1	3	12	9
CC(=O)c1cccc(Nc2nc(-c3cccc([N+](=O)[O-])c3)cs2)c1	-8	39*	0	-4	8	-1
CCC1C(=O)Nc2nc(-c3ccccc3)c(-c3ccccc3)n2N=C1C (stereo not drawn)	-120	6	-1	13	120*	4
Cc1onc(-c2ccccc2Cl)c1C(=O)Nc1cc(=O)n(C)c(=O)n1C	18	16	.	89*	-18	15
COc1ccc(N2C(=O)CSC2c2cccs2)cc1 (stereo not drawn)	.	.	-2	.	.	.
CCOC(=O)c1sc(NC(=O)C2CCCO2)c(C(=O)OCC)c1C (stereo not drawn)	.	.	0	.	.	.
CC(=O)c1sc(NC(=O)c2ccc(F)c(F)c2)nc1C	32*	-10	-1	-10	-32	-21
O=C(NC(Cc1ccccc1)c1ccc2c(c1)OCCCO2)c1ccc(F)cc1 (stereo not drawn)	-44	-1	1	-6	44*	4
c1ccc(Cc2nnc3sc(-c4ccncc4)nn23)cc1	-16	10	-1	-41	16	-10
CCC1=Nc2cc(C(=O)NCCCOC)ccc2Sc2ccccc21	.	60*	2	.	.	42
COc1cc(S(=O)(=O)N2CCCCC2)ccc1NC(=O)c1ccccc1Cl	47*	-11	.	-36	-47	-7
Cc1ccc(Nc2cc(C)nc(N3CCOCC3)n2)c(C)c1	.	.	2	.	.	.
Cc1ccc(-c2cc(-c3nnc(SCC(=O)NCC(C)C)n3N)c3ccccc3n2)cc1	-43	-2	0	-2	43*	-8
Cc1nn(Cc2ccccc2)c(Cl)c1/C=N/NC(=O)CNc1cccc(C(F)(F)F)c1	.	.	-7	.	.	.
COc1cccc(-c2nc(-c3ccc(NC(=O)c4cccs4)cc3)no2)c1	2	3	-2	-4	-2	-34
Cc1[nH]c2ccccc2c1N=Nc1ccccc1C(=O)O	.	.	1	.	.	.
Cc1ccc(C)c(SCC(=O)Nc2cc(C)nn2-c2ccc(F)cc2)c1	.	.	-10	.	.	.
CCC(CC)C(=O)OCC(=O)Nc1cc(OC)c([N+](=O)[O-])cc1C	.	.	-8	.	.	.
O=C(O)c1ccc(NCc2ccncc2)cc1	-3	-16	-1	16	3	84*
CCN1C(=O)/C(=C/c2ccc(OC)c(OC)c2)N=C1SCC(=O)NCc1ccco1	.	.	0	.	.	.
Cc1cccc(N(C(=O)c2sc(C)nc2C)C(C(=O)NCc2ccco2)c2ccccc2)c1 (stereo not drawn)	-47	14	0	2	47*	-7
CCN(CC)C(=O)Cn1cnc2sc(C(=O)Nc3cc(OC)c(OC)c(OC)c3)c(C)c2c1=O	-42	-20	2	-79	42*	-17
CCOC(=O)c1ccc(-n2c(=S)sc3c(=O)[nH]c(C)nc32)cc1	3	87*	-5	-19	-3	-8
O=C1C=C(NCc2ccco2)CC(c2ccc(Cl)cc2)C1 (stereo not drawn)	12	2	-1	86*	-12	-35
Cc1ccc(OCC(=O)Nc2sc3c(c2C#N)CCC3)cc1	-59	5	0	25	59*	-14
CC1CN(S(=O)(=O)N(C)C)CCN1S(=O)(=O)N(C)C (stereo not drawn)	-2	14	0	88*	2	0
O=c1c2cc(Cl)ccc2[nH]c(=S)n1Cc1cccs1	.	.	0	.	.	.
c1ccc(Cc2nnc3sc(-c4cccnc4)nn23)cc1	-12	18	0	91*	12	-10
CC(C)Oc1cccc(C(=O)NC(=S)Nc2cccc(NC(=O)c3ccccc3Cl)c2)c1	.	.	-7	.	.	.
Cc1[nH]n(-c2ccc([N+](=O)[O-])cc2)c(=O)c1N=Nc1nc2ccccc2s1	-19	52*	.	-14	19	-4
